A selection: hits, their analogues and other compounds. The true share with any hit is near 17%.
HT1080 IDH1KD tx = kills HT-1080 cells with IDH1 knockdown. HT-1080 IDH1 knockdown viability, ATP luminescence, 48 h. Potency, µM (doses to about 46.1 µM), without a hit: at the top dose activity, negative = toxicity, most hits filed as cytotoxic. hit rate 2% among 360,000. AID 686971;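 also: 0% = DMSO wells and -100% = cell-free medium wells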
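After a 2 h attachment period, IDH1KD HT-1080 cells took pin-transferred compound for 48 h at 37 °C; ATP-based luminescence after 10 min room-temperature reagent incubation reported viability.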
DT40 TDP1 no CPT = qHTS for Inhibitors of human tyrosyl-DNA phosphodiesterase 1 (TDP1): qHTS in cells in absence of CPT; DT40 Tdp1-/- hTDP1 cells, no CPT, ATP luminescence, 48 h; Potency, µM (series often up to 46.2 µM), for inactives: at the highest dose activity change, negative = growth inhibition, actives largely listed as inhibitors; hit rate 15% among 420,000; also: % is scaled to controls: 0 for no effect and ±100 for the full control effect; nearly all actives have a fitted effect of over 55% in size
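Growth kinetics read by CellTiter-Glo luminescence after ≥48 hr at 37 °C. Cells: DT40 Tdp1-/- stably carrying human TDP1, 400 per well, compound exposure in the absence of CPT (DMSO vehicle).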
HepG2 viability = HepG2 cytotoxicity, counter-screen for TGF-b inhibitors. HepG2 CAGA-GFP viability, ATP luminescence, 18 h. AID 588856. Potency, µM (doses to about 46.1 µM), for the others: top-dose activity change, negative = cytotoxicity, hits mostly cytotoxic. hit rate 0.76% among 410,000
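CellTiter-Glo luminescence gave cytotoxicity after 18 hours at 37 degrees C. The cells were HepG2 CAGA-GFP in 1% FBS DMEM, stimulated with 500 pg/mL TGF-beta after compound addition. %Activity was normalised to no-cell wells (complete cell-killing) and DMSO (no toxicity), and curves were fitted and classified.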
HT1080-NT tox = kills 2HG-producing HT-1080-NT fibrosarcoma cells; hit rate 1.6% among 360,000; AID 686970; HT-1080-NT fibrosarcoma viability, CellTiter-Glo ATP luminescence, 48 h; Potency, µM (series often up to 46.1 µM), for inactives: top-dose activity, negative = less viability, hits mostly cytotoxic;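 also: NT is the 2HG producing partner of a matched IDH1 knockdown line; 0% = DMSO-treated cells and -100% = media-only wells without cells; nearly all actives have a fitted effect of over 55% in size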
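Viability by CellTiter-Glo luminescence after 48 h compound exposure at 37C of HT-1080-NT cells (750/well, RPMI, 5% FBS). % activity scaled between DMSO wells and medium-only wells, then curve-fitted and categorized by curve class.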
DT40 TDP1 CPT = growth inhibition of DT40 Tdp1-/-;hTDP1 cells with camptothecin (screen for TDP1 inhibitors). chicken DT40 Tdp1-/-;hTDP1 cells + 20 nM CPT, ATP luminescence, 48 h. Potency, µM (series often up to 46.2 µM), for inactives: at the highest dose activity change, negative = growth inhibition, most hits filed as inhibitors. hit rate 12% among 420,000. AID 686979; also: % is scaled to controls: 0 for no effect and ±100 for the full control effect; nearly all actives have a fitted effect of over 55% in size
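Chicken DT40 Tdp1-/- cells complemented with human TDP1, 400 cells/well, exposed to compounds plus 20 nM camptothecin for at least 48 h at 37 C; viability read as ATP content by CellTiter-Glo luminescence.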
TGFb SMAD3 inh = inhibitors of TGF-b signaling; hit rate 1.2% among 410,000; AID 588855; HepG2 CAGA-GFP TGF-b/SMAD3 reporter, GFP fluorescence, 18 h; TGF-beta stimulated, 500 pg/mL final; Potency, µM (series often up to 46.1 µM), inactives show top-dose activity, negative = inhibition, usual class: inhibitors; also: % is scaled to controls: 0 for no effect and ±100 for the full control effect; nearly all actives have a fitted effect of over 65% in size
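Read-out: total well GFP (ex488/em500-530) summed from mean per-cell fluorescence. Cells: HEPG2 CAGA-GFP, 1% FBS DMEM, 18 h at 37 degrees C with 500 pg/mL final TGF-beta. Unstimulated wells served as the full-inhibition control; stimulated DMSO wells = 0%.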
* hit, by the source's call; u = inconclusive; x = no result given; [ ] = another dose, or the depositor's remark. Calls follow the shape of the dose curve; as a rule, active = well fitted curve in the direction sought with a large enough effect; inconclusive = small, poorly fitted or top-dose-only effect, or another doubt; inactive = no such curve, though single readings can be large; an effect the other way counts as inactive or inconclusive. Potency is read from the fitted curve at half-maximal effect.

SMILES | HT1080 IDH1KD tx | DT40 TDP1 no CPT | HepG2 viability | HT1080-NT tox | DT40 TDP1 CPT | TGFb SMAD3 inh
CC1(C)CC(=O)C2=C(C1)NC1=C(C(=O)c3ccccc31)C2c1ccc(Cl)cc1 (stereo unspecified) | 18.4µM* | u | -45.4% | -13.7% | u | u
COc1cc(NC(=O)c2ccco2)c(OC)cc1NC(=O)c1cc(OC)c(OC)c(OC)c1 | -1.1% | 20.6µM* | 6.2% | 4.7% | u | 16.6%
COCCn1ccc2c(OCC(=O)Nc3ccccc3F)cccc2c1=O | x | u | 2.4% | x | u | -0.2%
O=C(NC(c1ccc(-c2ccccc2)cc1)c1cnccn1)C1CCN(Cc2ccc(Cl)c(Cl)c2)CC1 (stereo unspecified) | -3.6% | u | -34.8% | -10.2% | u | u
COC(=O)c1ccc2nc(-c3cccc(Cl)c3)c(Cc3cccc(F)c3)n2c1 | 1.5% | 9.2µM* | x | 7.2% | 16.4µM* | x
Cc1ccc(-c2[nH]ncc2/C=N/n2c(COc3ccccc3C)nc3ccccc3c2=O)cc1 | u | 16.4µM* | 5.62µM* | u | 20.6µM* | 12.6µM*
Cc1cccc(CNc2ncnc3ccc(-c4ccc5c(c4)OCO5)cc23)c1 | x | 18.4µM* | -31.3% | x | u | u
O=S(=O)(NCCOCC(F)(F)C(F)F)c1ccc2oc3ccccc3c2c1 | -22.9% | 13µM* | -30.3% | -14.2% | 25.9µM* | u
CC1=C(C(=O)NCc2ccccc2C)C2(CCCCCC2)OC1=O | x | -20.6% | -11.8% | x | u | u
Cc1ccc(C2CC2c2n[nH]c(=S)n2-c2ccc(C)cc2)cc1 (stereo unspecified) | -0.3% | u | -17.7% | -23.3% | -32.5% | 14.3%
O=CNc1ccc(S(=O)(=O)NCc2ccccc2)cc1 | -5.4% | -16.5% | -0.6% | -5.7% | -4.4% | -7.3%
CCNC(=S)NNC(=O)c1cc(-c2cccc(OC)c2)nc2ccccc12 | 5.2% | 16.4µM* | -35.3% | 8.2% | u | -8.4%
CC1(C)CC(=Cc2ccccc2[N+](=O)[O-])C(=O)c2ccccc21 | 2.0% | 16.4µM* | -17.6% | -6.0% | -29.7% | -3.4%
Cc1c(C(=O)OCc2ccccc2)[nH]c2c1C(=O)CC(c1ccc(Cl)cc1)C2 (stereo unspecified) | x | 14.6µM* | -0.1% | x | 18.4µM* | -3.9%
COc1ncc2nc(-c3cc(F)cc(F)c3)c(=O)n(CCC#N)c2n1 | x | -24.0% | x | x | -1.1% | x
COC(=O)[C@H](Cc1ccccc1)NC(=O)N1CCN(Cc2ccccc2)CC1 | u | 25.9µM* | 0.2% | 0.0% | u | -27.7%
COc1ccc(NC(=O)c2cc(S(=O)(=O)Nc3ccc(OC)cc3)cs2)cc1 | -4.7% | 29.1µM* | -15.7% | -1.3% | u | u
N#CCCn1cc(C(CC(=O)c2ccc(Br)cc2)C(=O)O)c2ccccc21 (stereo unspecified) | 1.6% | -2.5% | -32.8% | 7.3% | -13.1% | -6.9%
CCc1cccc(NS(=O)(=O)c2ccc(-n3cccn3)cc2)c1 | -22.1% | 20.6µM* | -7.3% | u | 16.4µM* | u
CCCOC(=O)c1ccc(NC(=O)Cc2cccs2)cc1 | -0.9% | u | 2.7% | 1.8% | -8.6% | -0.7%
Cc1cc(C(=O)Cn2ncc(Cl)c(Cl)c2=O)c(C)n1CC(F)(F)F | 5.8µM* | 3.66µM* | -42.2% | 8.2µM* | 4.61µM* | u
Cc1occc1C(=O)N/N=C/C1=C(N2CCOCC2)C(=C\c2ccc(Cl)cc2Cl)/CC1 | 7.1% | 7.31µM* | 7.0% | 5.8% | u | 11.5%
CCCCCCC(=O)N1C/C=C\C(c2ccc(OC)cc2)N(Cc2ccc(F)cc2)C(=O)C1 (stereo unspecified) | -9.5% | 23.1µM* | -38.0% | -3.1% | u | u
CCOC(=O)c1nc(Nc2ccc(C(=O)OCC(C)C)cc2)c2ccccc2n1 | x | 6.51µM* | -10.8% | x | 6.51µM* | -26.3%
CC(=O)NC(c1cccc(F)c1)c1nc(-c2ccoc2)cs1 (stereo unspecified) | u | -8.1% | -11.2% | 11.2% | u | -5.7%
SMILES | HT1080 IDH1KD tx | DT40 TDP1 no CPT | HepG2 viability | HT1080-NT tox | DT40 TDP1 CPT | TGFb SMAD3 inh
Cn1nc2c3cc(F)ccc3n(Cc3ccc(F)cc3)cc-2c1=O | -6.0% | u | -5.7% | -7.1% | 6.2% | 0.0%
Clc1ccccc1-c1nnc2sc(-c3ccncc3)nn12 | 4.1% | -18.3% | -23.1% | 8.1% | u | 2.0%
Cc1nc(-c2ccc(S(=O)(=O)Nc3ccc(Br)cc3F)cc2)co1 | -3.3% | 2.9% | 1.7% | 0.0% | -12.3% | -10.3%
COc1cc(OC)c2c(-c3cccc(-c4ccc(C(C)=O)cc4)c3)cc(=O)oc2c1 | 3.26µM* | 0.92µM* | 2.4% | 5.17µM* | 1.16µM* | u
CCC(CC)NCc1ccc(OC)cc1OC | 0.3% | -13.0% | 7.7% | 4.6% | -0.7% | 8.1%
Cc1nc(N2CCCC2)c2c(C(=O)N3CCN(c4cccc(Cl)c4)CC3)c(C)oc2n1 | x | u | -15.5% | x | u | u
NCCCC[C@@H](C(=O)N1CCNCC1)n1cc([C@@H](N)CC(N)=O)nn1 | 10.6% | -4.0% | 8.0% | 4.3% | u | -4.0%
CC(C)c1nc(SCC(=O)Nc2ccc(N(C)C)cc2)c2ccccc2n1 | u | u | -21.2% | -29.2% | 23.1µM* | -13.3%
CCNc1ncc2nc(-c3ccc(Cl)cc3)c(=O)n(Cc3cccs3)c2n1 | x | -15.4% | x | x | -17.8% | x
Cc1ccc(-c2nc(NC(=O)CSc3nc(C)nc4sc5c(c34)CCCC5)ns2)cc1 | x | 6.51µM* | 1.8% | x | 11.6µM* | -3.2%
COc1cccc(C2C(C#N)=C(C)NC3=C2C(=O)CC(C)(C)C3)c1 (stereo unspecified) | 4.7% | u | -13.0% | 5.8% | -3.5% | -1.0%
O=C(Nc1ccccc1Br)c1ccccc1-c1ccccc1 | u | 6.51µM* | -5.4% | u | 5.8µM* | -4.8%
Cc1cc(C)cc(Nc2ncc3c(n2)CCCC3=O)c1 | 9.1% | -7.1% | 24.9% | 9.6% | -23.1% | 20.1%
CCOC(=O)CN1CCc2c(C)nc3c(-c4ccc(OC)c(OC)c4)cnn3c21 | 8.3% | u | -2.8% | -1.0% | u | 6.7%
COc1ccc(-c2c(C#N)c(SCC(=O)c3cc4ccccc4oc3=O)nc(C)c2C(=O)Nc2ccccc2)cc1 | -2.0% | u | -26.0% | 1.9% | u | u
O=S(=O)(O)NC1CCCCC1 | x | -5.5% | x | x | 0.6% | x
